# Measurements published in paper PMC5540273 (PLoS ONE, 2017).
# Columns and labels:
# Details in all cases: concentration: 1 μM, replicates: in singlicate; n = 1
# MST1 = system: T1, MST1
# T1 construct: gene STK4
# MST2 = system: T2, MST2
# T2 construct: gene STK3
# MST3 = system: T3, MST3
# T3 construct: gene STK24
# MST4 = system: MST4
# MTOR = system: MTOR
# MUSK = system: MUSK
# MYLK2 = system: MYLK2
# MYLK4 = system: MYLK4
# MYLK = system: MYLK
# MYO3A = system: MYO3A
# MYO3B = system: MYO3B
# NDR1 = system: T4, NDR1
# T4 construct: gene STK38
# NDR2 = system: NDR2
# NEK10 = system: NEK10
# NEK11 = system: NEK11
# NEK1 = system: NEK1
# NEK2 = system: NEK2
# NEK3 = system: NEK3
# NEK4 = system: NEK4
# NEK5 = system: NEK5
# 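Note: KINOMEscan kinase panel screen.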
Structure (SMILES),%Inh (MST1),%Inh (MST2),%Inh (MST3),%Inh (MST4),%Inh (MTOR),%Inh (MUSK),%Inh (MYLK2),%Inh (MYLK4),%Inh (MYLK),%Inh (MYO3A),%Inh (MYO3B),%Inh (NDR1),%Inh (NDR2),%Inh (NEK10),%Inh (NEK11),%Inh (NEK1),%Inh (NEK2),%Inh (NEK3),%Inh (NEK4),%Inh (NEK5)
O=C(NCCCN1CCOCC1)c1cccc(Nc2nccc(Nc3ccc(Oc4ccccc4)cc3)n2)c1 [GW663929],0%,34%,14%,0%,12%,2%,0%,25%,0%,35%,0%,40%,41%,0%,13%,11%,6%,5%,0%,24%
Cc1cccc(-c2nc(-c3ccc(S(C)(=O)=O)cc3)sc2-c2ccncc2)c1,5%,0%,5%,0%,0%,0%,0%,0%,6%,7%,0%,0%,14%,0%,0%,8%,0%,61%,0%,3%
Cc1ccc(C(=O)NCC(N)=O)cc1-n1c(C)cc(OCc2ccc(F)cc2F)c(Br)c1=O,13%,4%,26%,0%,0%,0%,12%,14%,7%,14%,15%,24%,13%,0%,0%,0%,10%,29%,0%,0%
O=C1Cc2cc(Nc3nc(NCc4cccc(S(=O)(=O)C(F)(F)F)c4)ncc3C(F)(F)F)ccc2N1,14%,27%,0%,1%,29%,0%,0%,8%,2%,0%,0%,9%,0%,36%,0%,10%,9%,12%,5%,14%
NCC(NC(=O)c1cc(-c2cn[nH]c2)c(-c2ccnc3[nH]ccc23)s1)c1ccccc1.O=C(O)C(F)(F)F.O=C(O)C(F)(F)F (centres unmarked) [GSK1325775],0%,12%,1%,45%,5%,0%,45%,100%,63%,32%,0%,65%,70%,50%,15%,72%,43%,7%,0%,57%
Nc1nc(-c2ccc3c(N)n[nH]c3c2)cc(N2CCCC2)n1 [GSK2227430],0%,0%,0%,0%,0%,0%,0%,2%,9%,0%,7%,14%,0%,0%,0%,12%,0%,5%,0%,0%
COc1ccc(Nc2nccc(N3CCC(NC(=O)Nc4cccc(C(C)=O)c4)C3)n2)cc1 (centres unmarked) [GSK1379731],4%,0%,0%,0%,16%,3%,0%,0%,0%,0%,0%,0%,0%,13%,15%,0%,0%,0%,13%,3%
CCCCCc1nc2c(N)ncnc2n1CCCCC [SKF-97255],0%,0%,0%,0%,0%,0%,6%,12%,17%,1%,10%,31%,7%,16%,0%,18%,0%,28%,0%,0%
O=c1cc(N2CCOCC2)nc2n(Cc3cccc(Cl)c3Cl)c(C3CC3)nn12 [GSK2358994],0%,41%,4%,0%,0%,0%,0%,0%,14%,0%,0%,0%,0%,20%,0%,0%,7%,5%,11%,0%
Cc1c(Cn2c(C)nn3c(=O)cc(N4CCOC(C)C4)nc23)cccc1C(F)(F)F (centres unmarked) [GSK2344444],0%,0%,2%,0%,28%,0%,8%,1%,0%,7%,0%,0%,0%,2%,0%,0%,3%,0%,22%,0%
